Compound activity: PubChem, several laboratories
The entries come from a sample that favours hits as a whole.
HIV RNase H inh-1 = blocks HIV-1 RNase H cleavage of RNA/DNA duplex; 1.9% of 65,000 active; inhibition, % at 10 µM; P04585; RT-RNase H RNA/DNA duplex cleavage, fluorescence; AID 565; in the data active means inhibition above about 50%
RmlCD inh mix = inhibitors of RmlC and RmlD coupled enzymes; RmlC/RmlD coupled enzyme inhibition, 384-well mixture HTS; inhibition, % at 5.5 µM; 0.39% of 110,000 active; in the data active means inhibition above about 30%, passing the limit was not always enough; inconclusive means no clear call, values can overlap the other calls
HIV RNase H inh-2 = confirmation of HIV-1 reverse transcriptase RNase H inhibitors | AID 651 | shares compounds with HIV RNase H inh-1 | 39% of 1,000 active | inhibition, % at 10 µM | Recombinant RT RNase H, fluorescent RNA/DNA duplex cleavage; in the data active means inhibition above about 48%; inconclusive means no clear call, values can overlap the other calls
Large screens that a line does not name were inactive (follow-up assays come after a bar, where shown).

CC(=O)C(Sc1nc(-c2ccco2)nc2c1c(=O)n(C)c(=O)n2C)C(=O)N(C)C (stereo unspecified)	none (no result: RmlCD inh mix)
CCC1(C)Cc2c(sc3c2c(=O)n(C)c2nnc(SCc4ccc5c(c4)OCO5)n32)CO1 (stereo unspecified)	HIV RNase H inh-1 58 | HIV RNase H inh-2 75
COc1ccc(N2CCN(Cc3cc(=O)oc4cc(-c5ccccc5)c(O)cc34)CC2)cc1	HIV RNase H inh-1 92 | HIV RNase H inh-2 69
O=c1cc2[nH]c3ccccc3c(=O)n2nc1-c1ccccc1	none (no result: HIV RNase H inh-1)
Cc1cc(C)nc(Nc2nc3ccccc3[nH]2)n1	none
OCCN1CCN(C(c2cccs2)c2ccc3cccnc3c2O)CC1 (stereo unspecified)	HIV RNase H inh-1 72 | HIV RNase H inh-2 inactive
Fc1ccc(-n2nnc(-c3cnc4ccccc4c3)n2)cc1	none (no result: HIV RNase H inh-1)
Cc1ccccc1N1C(=O)C(Cl)=C(N2CCN(c3ccccc3)CC2)C1=O	none
O=C(NCCO)c1ccc2nc(-c3ccco3)c(-c3ccco3)nc2c1	none (no result: HIV RNase H inh-1)
O=C(CSc1nc2ccccc2[nH]1)NCCCn1ccnc1	none
CCOC(=O)C1CCN(C(=O)Nc2ccc3nc(-c4ccco4)c(-c4ccco4)nc3c2)CC1	none (no result: HIV RNase H inh-1)
c1ccc2sc(N3CCOCC3)nc2c1	none (no result: HIV RNase H inh-1)
C#CCNC(=O)C1=C[C@@H](C)C[C@@H](OCc2ccc(CO)cc2)O1	none (no result: HIV RNase H inh-1)
O=C(Nc1ccc2nc(-c3ccc(Br)o3)[nH]c2c1)c1cccs1	HIV RNase H inh-1 71 | HIV RNase H inh-2 inactive
Cc1ccc(S(=O)(=O)Nc2cc(Cl)c(O)cc2C)cc1	none (no result: HIV RNase H inh-1)
CCOc1ccc(NC(=O)C(C)Oc2ccccc2C(=O)Nc2cccc(Cl)c2Cl)cc1 (stereo unspecified)	none (no result: HIV RNase H inh-1)
Cc1ccccc1N1C(=O)CC(Sc2nnc(-c3ccccc3)o2)C1=O (stereo unspecified)	HIV RNase H inh-1 58 | HIV RNase H inh-2 inactive
O=c1cc(CN2CCN(c3ccccc3)CC2)c2cc(O)c(-c3ccccc3)cc2o1	HIV RNase H inh-1 73 | HIV RNase H inh-2 69
COCCNC(=O)c1c(N)sc2c1CCCC2	HIV RNase H inh-1 63 | HIV RNase H inh-2 inactive
COc1ccc(CCNC(=O)CCCn2c(SCC#N)nc3ccccc3c2=O)cc1OC	none
CCCCN(CC)C(=O)c1cc2cc3ccc(OC)cc3nc2o1	none (no result: HIV RNase H inh-1)
O=C(CSc1nc2c(c(=O)[nH]1)CCC2)Nc1cccc(Cl)c1	HIV RNase H inh-1 87 | HIV RNase H inh-2 inactive
O=S(=O)(c1ccc(S(=O)(=O)N2CCN(C/C=C/c3ccccc3)CC2)cc1)N1CCCC1	HIV RNase H inh-1 59 | HIV RNase H inh-2 56
O=C(CN(C1CCCCC1)S(=O)(=O)c1ccc(Cl)cc1)NCc1ccncc1	none
O=c1[nH]c(=O)n(-c2ccc(F)cc2)c(O)c1C=Nc1ccccc1N1CCCC1	HIV RNase H inh-1 74 | HIV RNase H inh-2 62
CC1(c2nnc(Cc3ccccc3)o2)CC(c2cccc(Cl)c2)=NO1 (stereo unspecified)	none (no result: HIV RNase H inh-1)
C[C@H](CO)NC(=O)[C@@H]1C[C@H]1[C@@H](NP(=O)(c1ccccc1)c1ccccc1)c1ccccc1	none (no result: HIV RNase H inh-1)
C=CCOC(=O)c1sc(N2C(=O)c3oc4ccccc4c(=O)c3C2c2ccco2)nc1C (stereo unspecified)	none (no result: RmlCD inh mix)
Cc1cc(C)cc(-n2cc3c(=O)n(C)c(=O)n(C)c3c2)c1	none (no result: RmlCD inh mix)
CCn1cc(C(=O)NCc2ccco2)c(=O)c2cc(S(=O)(=O)N3CCc4ccccc4C3)ccc21	HIV RNase H inh-1 65 | HIV RNase H inh-2 63
CN1CCN(C2=C(Cl)C(=O)N(c3ccc(Cl)c(Cl)c3)C2=O)CC1	HIV RNase H inh-1 96 | HIV RNase H inh-2 74
CC1(C)CC(=O)C2=C(C1)Nc1ccccc1NC2c1cccnc1 (stereo unspecified)	none
CCCOc1ccc([C@@H]2C3CN(C(=O)OCC)CC=C3C(C#N)=C(N)C2(C#N)C#N)cc1OC (stereo partly specified)	HIV RNase H inh-1 70.4 | HIV RNase H inh-2 inactive
Cc1c(Cc2ccccc2)sc(NC(=O)Cc2ccccc2)c1C(N)=O	none (no result: HIV RNase H inh-1)
CCCSc1nc(C)c(-c2csc(C(C#N)=C3CCCC3)n2)cc1C#N	HIV RNase H inh-1 58 | HIV RNase H inh-2 inactive
Cc1ncsc1CCSc1nc2ccccc2c(=O)n1C	none
CNC(=O)c1c(NC(=O)c2ccc(N3C(=O)CCC3=O)cc2)sc2c1CCCC2	none (no result: HIV RNase H inh-1)
COc1cc(C(c2nnnn2C2CCCC2)N2CCc3ccccc3C2)ccc1O (stereo unspecified)	HIV RNase H inh-1 51 | HIV RNase H inh-2 inactive
C=CCSc1nc(NC)c2sccc2n1	none (no result: HIV RNase H inh-1)
Cn1c(=O)c2c(-c3ccncc3)c3c(nc2n(C)c1=O)-c1ccccc1C3=O	none (no result: RmlCD inh mix)
CCCC(=O)NC(C)c1nc(-c2ccc(C)cc2)no1 (stereo unspecified)	none (no result: HIV RNase H inh-1)
CCn1ncc(C2=NOC(C(=O)NCc3ccccc3)C2)c1C (stereo unspecified)	HIV RNase H inh-1 50.2 | HIV RNase H inh-2 inactive
CCC(CC)c1nnc(NC(=O)c2c(-c3ccccc3)noc2C)s1	HIV RNase H inh-1 84 | HIV RNase H inh-2 inactive
CC(C)Oc1ccc(CSc2nnc3n(C)c(=O)c4c5c(sc4n23)CCCC5)cc1	none
COc1ccc(NC(=O)C2CC(=O)OC23CCOC(C)(C)C3)cc1 (stereo unspecified)	none (no result: HIV RNase H inh-1)
